# Test results from PubChem BioAssay AID1159580 (chemical genetic matrix, 2015).
# “And” between values parts separate entries of the source, which are not always exact repeats. Equal entries are not always repeated. About 2,000 (36%) of roughly 5,500 compounds were called active. Roughly 18% stayed inconclusive and do not appear here. The list shows a part of the results. Unmarked numbers belong to inactive results. No stated cut-off is given here; in the data, active means normalized growth mostly below about 0.91 (no sharp cut-off); inconclusive means no clear call, values can overlap the other calls; inactive means mostly above about 0.92.
# Assay: chemical genetic growth profiling, strain panel (AID 1159580);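 further: tested at 20 µM; growth read once vehicle control cultures reached saturation at 30 °C; 1 = growth at the plate median or of vehicle wells; lower values mean less growth of the strain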
# Settings: growth OD
smiles,measurement,setting,value
NCCc1cnc[nH]1,normalized growth,"S. cerevisiae deletion strains, locus YJR066W, strain TOR1, active compounds read low",0.985
same,normalized growth,"S. cerevisiae deletion strains, locus YJR075W, strain HOC1, active compounds read low",1.01
same,normalized growth,"S. cerevisiae deletion strains, locus YKL009W, strain mrt4, active compounds read low",1.01
same,normalized growth,"S. cerevisiae deletion strains, locus YKL068W, active compounds read low",1.01
same,normalized growth,"S. cerevisiae deletion strains, locus YKL085W, strain MDH1 (second series), active compounds read low",1.01
same,normalized growth,"S. cerevisiae deletion strains, locus YKL085W, strain MDH1, active compounds read low",1.01
same,normalized growth,"S. cerevisiae deletion strains, locus YKL160W, strain elf1, active compounds read low",1.02
same,normalized growth,"S. cerevisiae deletion strains, locus YKL190W, strain CNB1, active compounds read low",0.978
same,normalized growth,"S. cerevisiae deletion strains, locus YKR001C, strain vps1, active compounds read low",1.01
same,normalized growth,"S. cerevisiae deletion strains, locus YKR026C, strain gcn3, active compounds read low",1.02
same,normalized growth,"S. cerevisiae deletion strains, locus YKR091W, strain srl3, active compounds read low",1.02
same,normalized growth,"S. cerevisiae deletion strains, locus YLL001W, strain dnm1, active compounds read low",1.02
same,normalized growth,"S. cerevisiae deletion strains, locus YLL026W, active compounds read low",1.02
same,normalized growth,"S. cerevisiae deletion strains, locus YLL041C, strain sdh2, active compounds read low",1.02
same,normalized growth,"S. cerevisiae deletion strains, locus YLR027C, strain aat2, active compounds read low",1.01
same,normalized growth,"S. cerevisiae deletion strains, locus YLR039C, strain RIC1, active compounds read low",1.05
same,normalized growth,"S. cerevisiae deletion strains, locus YLR058C, strain SHM2, active compounds read low",1.01
same,normalized growth,"S. cerevisiae deletion strains, locus YLR102C, strain apc9, active compounds read low",1.02
same,normalized growth,"S. cerevisiae deletion strains, locus YLR113W, strain HOG1, active compounds read low",0.985
same,normalized growth,"S. cerevisiae deletion strains, locus YLR221C, strain rsa3, active compounds read low",1.05
same,normalized growth,"S. cerevisiae deletion strains, locus YLR258W, strain gsy2, active compounds read low",1.02
same,normalized growth,"S. cerevisiae deletion strains, locus YLR262C, strain YPT6 (second series), active compounds read low",1.06
same,normalized growth,"S. cerevisiae deletion strains, locus YLR262C, strain YPT6, active compounds read low",1
same,normalized growth,"S. cerevisiae deletion strains, locus YLR268W, strain sec22, active compounds read low",1.02
same,normalized growth,"S. cerevisiae deletion strains, locus YLR320W, strain mms22, active compounds read low",1.04
same,normalized growth,"S. cerevisiae deletion strains, locus YLR330W, strain CHS5, active compounds read low",1.01
same,normalized growth,"S. cerevisiae deletion strains, locus YLR342W, strain FKS1 (second series), active compounds read low",0.997
same,normalized growth,"S. cerevisiae deletion strains, locus YLR342W, strain FKS1, active compounds read low",1.02
same,normalized growth,"S. cerevisiae deletion strains, locus YLR357W, strain rsc2, active compounds read low",1
same,normalized growth,"S. cerevisiae deletion strains, locus YLR370C, strain arc18, active compounds read low",1.01
same,normalized growth,"S. cerevisiae deletion strains, locus YLR371W, strain rom2, active compounds read low",1
same,normalized growth,"S. cerevisiae deletion strains, locus YLR384C, strain iki3, active compounds read low",1.02
same,normalized growth,"S. cerevisiae deletion strains, locus YLR418C, strain cdc73, active compounds read low",1.04
same,normalized growth,"S. cerevisiae deletion strains, locus YML016C, strain PPZ1, active compounds read low",1.01
same,normalized growth,"S. cerevisiae deletion strains, locus YML032C, strain rad52, active compounds read low",1.01
same,normalized growth,"S. cerevisiae deletion strains, locus YML120C, strain ndi1, active compounds read low",1.02
same,normalized growth,"S. cerevisiae deletion strains, locus YML124C, strain tub3, active compounds read low",1.01
same,normalized growth,"S. cerevisiae deletion strains, locus YMR058W, strain fet3, active compounds read low",1.02
same,normalized growth,"S. cerevisiae deletion strains, locus YMR078C, strain ctf18, active compounds read low",1.02
same,normalized growth,"S. cerevisiae deletion strains, locus YMR125W, strain sto1, active compounds read low",1.02
same,normalized growth,"S. cerevisiae deletion strains, locus YMR129W, active compounds read low",1.02
same,normalized growth,"S. cerevisiae deletion strains, locus YMR205C, strain PFK2, active compounds read low",1.04
same,normalized growth,"S. cerevisiae deletion strains, locus YMR223W, strain ubp8, active compounds read low",1.03
same,normalized growth,"S. cerevisiae deletion strains, locus YMR231W, strain pep5, active compounds read low",1.01
same,normalized growth,"S. cerevisiae deletion strains, locus YMR307W, strain GAS1, active compounds read low",0.923 and 0.999
same,normalized growth,"S. cerevisiae deletion strains, locus YNL067W, strain RPL9B, active compounds read low",0.995
same,normalized growth,"S. cerevisiae deletion strains, locus YNL071W, strain lat1, active compounds read low",1.02
same,normalized growth,"S. cerevisiae deletion strains, locus YNL128W, strain TEP1, active compounds read low",1
same,normalized growth,"S. cerevisiae deletion strains, locus YNL153C, strain GIM3, active compounds read low",0.778 (active)
same,normalized growth,"S. cerevisiae deletion strains, locus YNL175C, strain NOP13, active compounds read low",0.381 (active)
same,normalized growth,"S. cerevisiae deletion strains, locus YNL183C, strain NPR1, active compounds read low",0.962
same,normalized growth,"S. cerevisiae deletion strains, locus YNL197C, strain WHI3, active compounds read low",0.662 (active)
same,normalized growth,"S. cerevisiae deletion strains, locus YNL209W, strain ssb2, active compounds read low",1.02
same,normalized growth,"S. cerevisiae deletion strains, locus YNL233W, strain BNI4, active compounds read low",1.01
same,normalized growth,"S. cerevisiae deletion strains, locus YNL248C, strain rpa49, active compounds read low",1.02
same,normalized growth,"S. cerevisiae deletion strains, locus YNL250W, strain rad50, active compounds read low",1.05
same,normalized growth,"S. cerevisiae deletion strains, locus YNL271C, strain bni1, active compounds read low",1.03
same,normalized growth,"S. cerevisiae deletion strains, locus YNL298W, strain CLA4, active compounds read low",1.02
same,normalized growth,"S. cerevisiae deletion strains, locus YNL307C, strain MCK1, active compounds read low",1.02
same,normalized growth,"S. cerevisiae deletion strains, locus YNL322C, strain KRE1 (second series), active compounds read low",1.03
same,normalized growth,"S. cerevisiae deletion strains, locus YNR049C, strain mso1, active compounds read low",1.04
same,normalized growth,"S. cerevisiae deletion strains, locus YNR052C, strain pop2, active compounds read low",1.01
same,normalized growth,"S. cerevisiae deletion strains, locus YOL012C, strain htz1",1.37
same,normalized growth,"S. cerevisiae deletion strains, locus YOL147C, strain pex11, active compounds read low",1.02
same,normalized growth,"S. cerevisiae deletion strains, locus YOR001W, strain rrp6, active compounds read low",1.01
same,normalized growth,"S. cerevisiae deletion strains, locus YOR061W, strain CKA2, active compounds read low",1.01
same,normalized growth,"S. cerevisiae deletion strains, locus YOR069W, strain VPS5, active compounds read low",1
same,normalized growth,"S. cerevisiae deletion strains, locus YOR070C, strain gyp1, active compounds read low",1.02
same,normalized growth,"S. cerevisiae deletion strains, locus YOR080W, strain dia2, active compounds read low",1.01
same,normalized growth,"S. cerevisiae deletion strains, locus YOR083W, strain WHI5 (second series), active compounds read low",0.582 (active)
same,normalized growth,"S. cerevisiae deletion strains, locus YOR083W, strain WHI5, active compounds read low",1.03
same,normalized growth,"S. cerevisiae deletion strains, locus YOR106W, strain vam3, active compounds read low",1
same,normalized growth,"S. cerevisiae deletion strains, locus YOR136W, strain idh2, active compounds read low",1.02
same,normalized growth,"S. cerevisiae deletion strains, locus YOR144C, strain elg1, active compounds read low",1.01
same,normalized growth,"S. cerevisiae deletion strains, locus YOR184W, strain ser1, active compounds read low",1.02
same,normalized growth,"S. cerevisiae deletion strains, locus YOR231W, strain MKK1, active compounds read low",1
same,normalized growth,"S. cerevisiae deletion strains, locus YOR265W, strain rbl2, active compounds read low",1.02
same,normalized growth,"S. cerevisiae deletion strains, locus YOR270C, strain vph1, active compounds read low",1.07
same,normalized growth,"S. cerevisiae deletion strains, locus YOR290C, strain snf2, active compounds read low",0.969
same,normalized growth,"S. cerevisiae deletion strains, locus YOR316C, strain cot1, active compounds read low",1.02
same,normalized growth,"S. cerevisiae deletion strains, locus YPL051W, strain arl3, active compounds read low",1
same,normalized growth,"S. cerevisiae deletion strains, locus YPL078C, strain atp4, active compounds read low",1.02
same,normalized growth,"S. cerevisiae deletion strains, locus YPL106C, strain sse1, active compounds read low",1.03
same,normalized growth,"S. cerevisiae deletion strains, locus YPL240C, strain hsp82, active compounds read low",1.01
same,normalized growth,"S. cerevisiae deletion strains, locus YPL241C, strain CIN2, active compounds read low",1
same,normalized growth,"S. cerevisiae deletion strains, locus YPR119W, strain clb2, active compounds read low",1.01
same,normalized growth,"S. cerevisiae deletion strains, locus YPR141C, strain kar3, active compounds read low",1.01
same,normalized growth,"S. cerevisiae deletion strains, locus YPR163C, strain tif3, active compounds read low",1.03
same,normalized growth,"S. cerevisiae deletion strains, locus YPR167C, strain met16, active compounds read low",1.02
same,normalized growth,"S. cerevisiae deletion strains, strain wtn01, active compounds read low",1.01
same,normalized growth,"S. cerevisiae strains, strain wild type, active compounds read low",0.988
